# High-throughput results (PubChem BioAssay)
# This is a sample that favours compounds with a hit; in the whole collection about 3.5% have one here.
# MITF inh – MITF inhibitors, primary screen, biochemical, AlphaScreen, human | AlphaScreen MITF homodimerization, bead proximity signal | 650,000 compounds, 0.91% hits | inhibition, % at 2.6 µM; in the data active = inhibition above about 50%;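 also: 0% = vehicle wells with protein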
# Target sequence (O75030 whole entry, looked up): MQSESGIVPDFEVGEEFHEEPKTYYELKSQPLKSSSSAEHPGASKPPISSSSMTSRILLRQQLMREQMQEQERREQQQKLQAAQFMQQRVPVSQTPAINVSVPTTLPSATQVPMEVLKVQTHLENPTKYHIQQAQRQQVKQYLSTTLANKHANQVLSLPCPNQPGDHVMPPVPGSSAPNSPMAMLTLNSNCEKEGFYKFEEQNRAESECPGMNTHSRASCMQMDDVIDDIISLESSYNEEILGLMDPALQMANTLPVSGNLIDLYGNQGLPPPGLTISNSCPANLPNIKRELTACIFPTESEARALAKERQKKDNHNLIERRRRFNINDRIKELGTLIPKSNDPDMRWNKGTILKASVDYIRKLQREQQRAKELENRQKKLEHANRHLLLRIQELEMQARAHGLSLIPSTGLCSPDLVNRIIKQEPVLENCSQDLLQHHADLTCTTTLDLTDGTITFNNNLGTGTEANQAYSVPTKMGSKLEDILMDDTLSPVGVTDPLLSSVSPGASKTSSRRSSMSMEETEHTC
# GPR151 ag – activators of human GPR151, primary screen, cell-based, PathHunter beta-arrestin, luminescence | G-protein coupled receptor 151 (Homo sapiens), Q8TDV0 | PathHunter beta-arrestin GPR151 cells | activation, % at 11.2 µM | 650,000 compounds, 1% hits; in the data active = activation above about 4.9%;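 also: 0% = median of compound wells and 100% = cells with positive control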
# FBW7 activator – FBW7 E3 ligase activators, primary screen, biochemical, AlphaScreen, human; F-box/WD repeat-containing protein 7 (Homo sapiens), Q969H0; AlphaScreen FBW7–phospho-cyclin E peptide binding, activator screen; normalized activity (activation), % at 26.1 µM; 650,000 compounds, 0.13% hits; AID 1259310, 2017; in the data active = normalized activity above about 1.9%;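 also: purified mutant Fbw7 with reduced substrate affinity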
# TEAD-YAP block – TEAD-YAP interaction inhibition, primary screen, TEAD-YAP interaction inhibitor project, luminescence, HEK-TIYL cells; AID 1259422, 2018; inhibition, % at 9.12 µM; TEAD-Gal4/YAP UAS-luciferase luminescence; 640,000 compounds, 1.4% hits; in the data active = inhibition above about 32%;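 also: 0% = median of test compound wells and 100% = reference inhibitor wells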
# GPR151 conf act – GPR151 activators, triplicate retest, confirmation, cell-based, PathHunter beta-arrestin, luminescence; AID 1508609, 2020; GPR151 PathHunter beta-arrestin cells, 90 min; % of EA-reagent control over plate median; activation, % at 11.2 µM; 6,700 tested, under 10 active; shares compounds with GPR151 ag;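 active = mean percent activation across replicates above the confirmation screen cutoff of 4.91%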
# GPR119 counter – GPR119 activators in beta-arrestin cells, counter-screen for GPR151 activator project, cell-based, PathHunter beta-arrestin, luminescence, triplicate; shares compounds with GPR151 ag; 90 min; 0 = compound-well median, 100 = enzyme-acceptor control; activation, % at 11.2 µM; 6,700 compounds, 0.3% hits; AID 1508611, 2020;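 active = mean percent activation in the counterscreen above 29.09%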;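 also: counterscreen on off-target GPR119 to flag nonselective hits from the GPR151 activator screen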
# An asterisk follows results filed as active; / = no result shown; ! = not active in a repeat.
SMILES,MITF inh,GPR151 ag,FBW7 activator,TEAD-YAP block,GPR151 conf act,GPR119 counter
COc1cccc(NS(=O)(=O)c2cc(C(=O)N3CCCC3)ccc2NCCc2ccc(OC)c(OC)c2)c1,8,0,0,4,/,/
COC(=O)C1=C(C)N(CC(C)C)C(=O)/C1=C\c1ccc(N(C)C)cc1,13,4,0,-4,/,/
COc1cc(OC)cc(C(=O)NNC(=S)NCc2ccco2)c1,6,7.2*,0,-2,-1,-13
CC(=O)Nc1ccc(Nc2cc(N3CCCC3CO)ncn2)cc1 (stereo not drawn),-2,5.2*,0,-19,1,-9
O=C(CN1CCc2nc(N3CCCC3)[nH]c(=O)c2C1)N1CCC(Cc2ccccc2)CC1,6,-1,0,5,/,/
COc1cccc(CC2(CO)CCN(Cc3cccn3-c3ncccn3)CC2)c1,-9,12*,0,5,0,-2
Cc1cc(NC(=O)COc2nncc3ccccc23)no1,-9,-1,0,4,/,/
CN(c1ccccc1)S(=O)(=O)c1nnc(NC(=O)c2ccccc2F)s1,9,10*,0,6,1,0
COc1ccc(-c2cnn3c(N4CCCCC4CCO)ccnc23)cc1 (stereo not drawn),14,-1,0,22,/,/
COC(=O)c1cc(S(=O)(=O)NC(C)c2ccccc2)cn1C (stereo not drawn),5,-1,0,-16,/,/
Cc1cccc(Nc2nc(N3CCCC3)nc(N3CCCC3)n2)c1,4,5.6*,0,1,1,4
CCN1CCCC1CNS(=O)(=O)c1ccc(C(=O)Nc2ccccc2)cc1 (stereo not drawn),6,10*,0,-2,0,7
CCc1c(C)nc2c(C(=O)NCCc3ccccc3)c[nH]n2c1=O,1,4,0,3,/,/
O=C1/C(=C/c2ccc(Cl)cc2)C=C(c2ccccc2)N1c1cccc([N+](=O)[O-])c1,-10,0,0,-31,/,/
O=C1CCCN1CCn1cnc2c(NC3CC3)nc(Nc3ccncc3)nc21,0,12*,0,1,0,-3
N=C1C(c2nc3ccccc3s2)=C(O)CN1/N=C/C=O,1,1,0,2,/,/
COCCNc1ccc2ncc(-c3cccc(C(N)=O)c3)n2n1,-4,-1,0,-3,/,/
COc1ccc(/C=C(\C#N)c2nc3ccccc3[nH]2)cc1O,2,4.9*,0,-62,0,1
O=C(COc1ccccc1Cl)N/N=C\C=N/NC(=O)COc1ccccc1Cl,0,12*,0,-3,0,14
COc1ccc(C2C(C(C)=O)=C(O)C(=O)N2c2ccc(Br)cc2)c(OC)c1 (stereo not drawn),-19,1,0,-14,/,/
COc1ccc(Cl)cc1Nc1ncnc2c1cnn2-c1ccccc1,10,0,0,-15,/,/
O=C(Nc1ccc([N+](=O)[O-])cc1Cl)c1cnn2cc(Br)cnc12,3,7.2*,0,0,-1,6
Cc1ccc(C(c2nnnn2CCc2ccccc2)N2CCOCC2)cc1 (stereo not drawn),-19,6.8*,0,5,1,-1
COCCNc1ncnc2ccccc12,0,1,0,16,/,/
CC1=C(C(=O)OCc2ccc3c(c2)OCO3)C(c2cccc(Cl)c2)NC(=O)N1 (stereo not drawn),-4,6.6*,0,25,1,14
SMILES,MITF inh,GPR151 ag,FBW7 activator,TEAD-YAP block,GPR151 conf act,GPR119 counter
CNS(=O)(=O)c1cccc(C(=O)OCC(N)=O)c1,0,8.8*,0,1,0,-1
CCCCCn1c(SCc2ccccn2)nc2cc(C(=O)N3CCN(c4ccccc4)CC3)ccc2c1=O,-2,5.1*,0,-13,-1,-21
Cc1cc(C)c(C#N)c(SC/C=C/c2ccccc2)n1,4,7.0*,0,-2,-1,-10
CC(=O)c1ccc(NC(=O)Cn2c(-c3nonc3N)nc3ccccc32)cc1,4,0,0,5,/,/
O=C(Cn1nnc(-c2ccc(S(=O)(=O)N3CCCC3)cc2)n1)NCC1CCCO1 (stereo not drawn),0,2,0,2,/,/
CCOc1ccc(NC(=O)CC2S/C(=N\N=C(/C)c3ccc(Cl)cc3)NC2=O)cc1 (stereo not drawn),5,6.7*,0,4,0,-9
O=C(CCCC(=O)Nc1ccc(Cl)cc1)Nc1ccc(Cl)cc1,-1,14*,0,5,0,-6
CCNc1nc2nc3ccc(C)cn3c(=O)c2cc1C(=O)NC1CCCC1,0,0,0,-2,/,/
C(/C=C/c1ccccc1)=N/N1CCN(c2ccccc2)CC1,16,4.9*,0,-19,-2,-10
CC(C)(C)CC(C)(C)NC(=O)c1cc2cc([N+](=O)[O-])ccc2oc1=O,10,-1,0,3,/,/
O=C(c1n[nH]c(=O)c2ccccc12)N1CCCCCC1,17,5.6*,0,0,0,6
CSc1nc2ccccc2c(=O)n1C1CCCCC1,2,5.3*,0,-6,0,9
COCCn1c(=N)c(C(=O)NCc2ccco2)cc2c(=O)n3ccccc3nc21,6,7.3*,0,-13,0,-8
CC(=O)N1CCN(Cc2ccccc2[N+](=O)[O-])CC1,-14,0,0,1,/,/
COC(=O)c1sccc1NC(=S)Nc1ccc(OC)c(OC)c1,-19,6.0*,0,-2,0,4
C1=CCC(CN2CCN(C3CCCC3)CC2)CC1 (stereo not drawn),33,5.1*,0,-6,1,13
O=C(Cn1ccc([N+](=O)[O-])n1)NCc1ccccc1,-5,3,0,-1,/,/
Cn1c2c(c(=O)n(C)c1=O)C(c1cccc(F)c1)C1=C(CC(C)(C)CC1=O)N2 (stereo not drawn),5,18*,0,-5,1,9
COc1cc(/C=C2\N=C(c3ccccc3)OC2=O)cc(OC)c1OC,-1,-1,0,6,/,/
COc1cc(C(c2sc3ncnn3c2O)N2CCN(Cc3ccccc3)CC2)cc(OC)c1OC (stereo not drawn),10,1,0,12,/,/
CN1CCC(=C2c3ccccc3C=Cc3ccccc32)CC1,-15,5.3*!,0,-11,0,-6
CCC(C)n1c(SCc2c(F)cccc2Cl)nc2ccsc2c1=O (stereo not drawn),17,1,0,-2,/,/
